Experimental data as given in ChEMBL document CHEMBL1157539, “Thousands of chemical starting points for antimalarial lead identification” (Nature, 2010).
Over roughly 13,000 compounds, “IFI” has its median near 4; the highest 2% begin near 17. The entries come from a sample that favours the highest values as a whole.

Assay: GSK_TCMDC: Inhibition Frequency Index (IFI). The number of non-kinase HTS assays where a compound showed > 50 % inhibition, expressed as a percentage of the number of such assays in which the compound was tested
Format: functional

First: Cc1cccc2nc(-c3ccc(-c4ccc(CN5CCCC(N)C5)cc4)cc3)[nH]c12 (centres undefined)
Second: COCCN1CCN(Cc2ccc(-c3ccc(-c4nc5cc(F)ccc5[nH]4)cc3)cc2)CC1
The IFI of the first is lower: 4.23% for the first, 4.9% for the second.

Going from `COc1ccccc1C1CCN(C2CCC(NC(=O)c3cc4ccccc4[nH]3)CC2)CC1` (centres undefined) to `COc1ccccc1C1CCN(C2CCC(NC(=O)c3cc4cc(C(C)C)ccc4[nH]3)CC2)CC1` (centres undefined), the IFI rises from 16.4% to 18%.

First: CCc1c(C(=O)NC2CCC(N3CCC(c4ccccc4C)CC3)CC2)[nH]c2ccc(Br)cc12 (centres undefined)
Second: CCc1c(C(=O)NC2CCC(N3CCC(c4ccccc4OC)CC3)CC2)[nH]c2ccc(OC)cc12 (centres undefined)
The IFI of the first is higher: 15.8% for the first, 6.45% for the second.

First: Cc1ccc(/C=C/C(=O)NC2CCC(N3CCC(c4ccccc4C)CC3)CC2)cc1F (centres undefined)
Second: Cc1ccc(/C=C/C(=O)NC2CCC(N3CCC(c4ccccc4C)CC3)CC2)cc1C (centres undefined)
The IFI of the first is lower: 13.3% for the first, 15% for the second.

Going from `COc1ccccc1C1CCN(C2CCC(NC(=O)c3cc(-c4ccc(Cl)cc4)cs3)CC2)CC1` (centres undefined) to `Cc1ccccc1C1CCN(C2CCC(NC(=O)c3cc(-c4ccc(Cl)cc4)cs3)CC2)CC1` (centres undefined), the IFI rises from 16.4% to 22.4%.

Going from `COc1ccc(-c2csc(C(=O)NC3CCC(N4CCC(c5ccccc5C)CC4)CC3)c2)cc1` (centres undefined) to `Cc1ccccc1C1CCN(C2CCC(NC(=O)c3cc4cc(C(C)C)ccc4[nH]3)CC2)CC1` (centres undefined), the IFI rises from 14% to 19.6%.

Compared with `COc1ccccc1C1CCN(C2CCC(NC(=O)/C=C/c3ccc4c(c3)OC(F)(F)O4)CC2)CC1` (centres undefined), `Cc1ccccc1C1CCN(C2CCC(NC(=O)/C=C/c3ccc4c(c3)OC(F)(F)O4)CC2)CC1` (centres undefined) is higher in IFI: 9.84% for the first, 17.2% for the second.

First: CN1CCC(NCc2ccc(-c3cccc(-c4nc5ccccc5[nH]4)c3)cc2)CC1
Second: O=C(Nc1ccccc1)N(Cc1ccc(-c2cccc(CNC3CCCC3)c2)cc1)C1CCN(Cc2ccccc2)CC1
The IFI of the first is lower: 4.76% for the first, 7.04% for the second.

Compared with `Cc1[nH]c(C)c(-c2ccc(OCc3ccc(F)cc3)nc2)c(=O)c1Br`, `Cc1[nH]c(C)c(-c2ccc(CCc3ccc(N)cc3)cc2)c(=O)c1Cl` is lower in IFI: 3.57% for the first, 1.89% for the second.

Compared with `Cc1c(Cl)cccc1N=C(S)NN=Cc1ccccn1`, `CCOc1ccc2[nH]c(C)cc(=NN=Cc3ccccc3)c2c1` is lower in IFI: 6.3% for the first, 1.53% for the second.

Compared with `Cc1c(-c2cccc(C(C)(C)NCCCN3CCCCC3)c2)cnc(N)c1C`, `CC(C)(C)c1ccc(CN2CCC(CNC(=O)c3cc(-c4cccc(Cl)c4)cs3)C2)cc1` (centres undefined) is higher in IFI: 0.74% for the first, 12.2% for the second.

First: Cc1ccc(O)cc1C[C@@H]1C(=O)CC[C@@]2(C)[C@H]1CC[C@]2(C)O
Second: Cc1c(C)c2c(c(C)c1O)CC[C@](C)(C(=O)N1CCC(CCN3CCC(c4c[nH]c5ccccc45)CC3)CC1)O2
The IFI of the first is lower: 0% for the first, 5.88% for the second.

Going from `Cc1cccc2nc(-c3ccc(-c4cccc(CNCCCNS(C)(=O)=O)c4)s3)[nH]c12` to `CC(=O)Nc1cc(C(=O)Nc2cccc(-c3cccc(-c4nc5cccc(C)c5[nH]4)c3)c2)ccc1C`, the IFI rises from 3.96% to 5.88%.

Going from `CNC(=O)c1cnc(Nc2ccc(OCC(O)CN(C)C)cc2)nc1Nc1cccc(OC)c1` (centres undefined) to `CN(C)CC(O)COc1ccc(Nc2ncc([N+](=O)[O-])c(Nc3ccccc3O)n2)cc1` (centres undefined), the IFI rises from 2.22% to 6.21%.

Compared with `CCN(CC)CCCC(C)Nc1c(-c2ccc(OC)cc2)cnc2ccccc12` (centres undefined), `COc1cccc(-c2ccc3ccnc(N)c3c2)c1` is higher in IFI: 0% for the first, 7.87% for the second.

First: CN(C)c1nc(NCc2ccccc2)nc(N/N=C/c2cc([N+](=O)[O-])ccc2O)n1
Second: O=[N+]([O-])c1cnc(Nc2ccccc2O)nc1Nc1ccccc1O
The IFI of the first is lower: 6.16% for the first, 19.2% for the second.

First: CNC(=O)C1Cc2c([nH]c3cc(Br)ccc23)C2(CCN(CCc3ccccc3)CC2)N1 (centres undefined)
Second: COc1ccc2nccc(N3CCN(CCNCc4ccc5c(n4)NC(=O)CO5)CC3)c2c1
The IFI of the first is higher: 7.86% for the first, 3.73% for the second.

First: Cc1cccc2nc(-c3cccc(-c4cccc(NC(=O)COc5ccccc5C(N)=O)c4)c3)[nH]c12
Second: COc1ccc2[nH]c(C(=O)Nc3ccc4[nH]c(-c5ccccc5)nc4c3)cc2c1
The IFI of the first is lower: 6.09% for the first, 7.69% for the second.

First: CN(C)CCNC(=O)c1ccc(-c2cnc3ccc(NCc4ccc(Cl)c(Cl)c4)nn23)cc1
Second: O=[N+]([O-])c1ccc2nc(Nc3ccc(Cl)c(Cl)c3)c(Nc3ccc(Cl)c(Cl)c3)nc2c1
The IFI of the first is higher: 9.02% for the first, 2.86% for the second.

Going from `CCCCc1ccc2ncc(C(=O)OCC)c(O)c2c1` to `CCCCCCCN1CC[C@@H](CCCc2ccnc3ccc(OCCCCN/C(N)=N/O)cc23)[C@@H](CC)C1`, the IFI rises from 0.78% to 9.66%.

Going from `COc1c(Br)cc(Br)cc1-c1ccc(CN2C3CCCC2CCC3)[nH]1` to `COc1c(Br)cc(Br)cc1-c1ccc(CN2CC3CCC2CC3)[nH]1`, the IFI rises from 6.82% to 21.1%.

First: COc1cccc(C(=O)Nc2ccc(Nc3nc(C)cc(N(C)C)n3)cc2)c1OC
Second: Clc1ccc(Nc2nc3ccc(Cl)cc3nc2Nc2ccc(Cl)cc2)cc1
The IFI of the first is lower: 7.14% for the first, 10.1% for the second.

Compared with `CN1CCN(c2ccc(Nc3ncc([N+](=O)[O-])c(Nc4ccccc4O)n3)cc2)CC1`, `O=[N+]([O-])c1ccc2nc(Nc3cccc(C(F)(F)F)c3)c(Nc3cccc(C(F)(F)F)c3)nc2c1` is lower in IFI: 6.99% for the first, 5.88% for the second.

First: CCc1cn(CC(=O)N(CCOc2ccc(-c3ccc(C(F)(F)F)cc3)cc2)CCN(CC)CC)c(SCc2ccc(F)cc2)nc1=O
Second: Nc1nccc2ccc(-c3ccc(OCc4ccccc4)cc3)cc12
The IFI of the first is lower: 6.34% for the first, 19.1% for the second.

Compared with `FC(F)(F)c1cccc(Nc2nc3nonc3nc2NC2C3CC4CC(C3)CC2C4)c1` (centres undefined), `Clc1ccc(Nc2nc3nonc3nc2Nc2ccc(Cl)c(Cl)c2)cc1` is lower in IFI: 20.6% for the first, 19.4% for the second.

Going from `FC(F)(F)c1cccc(Nc2nc3ccccc3nc2Nc2cccc(C(F)(F)F)c2)c1` to `Cc1cc(NCCc2ccccc2)nc(NC(=N)Nc2cccc(F)c2)n1`, the IFI falls from 10% to 6.77%.

Compared with `CC1(C)C(=O)Nc2ccc3c(c21)CC1SC(=O)NN=C31` (centres undefined), `NCc1cccc(-c2ccc3ccnc(N)c3c2)c1` is higher in IFI: 2.22% for the first, 2.86% for the second.

First: CCCN(CCC)C(=O)c1cc(C(=O)N[C@@H](Cc2ccccc2)[C@H](O)CNC(C)(C)c2cccc(OC)c2)cc(N2CCCCS2(=O)=O)c1
Second: Nc1nccc2ccc(-c3cccc(OCc4ccccc4)c3)cc12
The IFI of the first is lower: 3.62% for the first, 19.8% for the second.

Compared with `Cc1cc2cc(-c3ccc(CN)cc3)ccc2nc1N`, `Nc1ccc(-c2ccc3ccnc(N)c3c2)cc1` is higher in IFI: 3.88% for the first, 9.09% for the second.

Going from `O=C(c1ccc([N+](=O)[O-])o1)N1CCC(Cc2ccc(C(F)(F)F)cc2)CC1` to `Clc1ccc(CNCCCCCCNCc2ccc(Cl)cc2)cc1`, the IFI rises from 9.52% to 11.3%.

Going from `Nc1nccc2ccc(-c3cccc(O)c3)cc12` to `Nc1cccc(-c2ccc3ccnc(N)c3c2)c1`, the IFI falls from 7.14% to 5.56%.

Compared with `Nc1nccc2ccc(-c3ccncc3)cc12`, `Nc1nccc2ccc(-c3ccc(Oc4ccccc4)cc3)cc12` is higher in IFI: 3% for the first, 20.7% for the second.
